Measurements as given in ChEMBL document CHEMBL3988442, “University of Dundee, Small-Polar-MMV Screening Library” (2021).
Screen size: about 48,000 compounds; about 13,000 (27%) showed an effect of 50% or more. The list shows a part of the results.

test system: Wolbachia pipientis; assay: Anti-Wolbachia Cell-Based Screen; assay type: functional; parameters: scale not given: in the data most compounds retested in dose-response had high values; settings: 5 µM

| SMILES | Percent Effect |
| --- | --- |
| Cc1nc(C)c(CN2CCC(N(C)Cc3nnc(C4CC4)o3)C2)s1 (configuration not stated) | 83.42% |
| CN1CCN(CC(=O)NCc2ccco2)Cc2ccccc21 | -30.17% |
| CCC(c1nc(C(C)C)nn1-c1ccncc1C)n1cccn1 (configuration not stated) | -1.289% |
| Cc1ccc(F)c2c1CCCN2Cc1cc(=O)n(C)c(=O)n1C | 107.3% |
| Cc1ccc(N2CCC(C(O)Cc3ccccc3)CC2)nn1 (configuration not stated) | -17.42% |
| COCC(=O)N[C@H](C)c1onc(-c2ccc(F)cc2)c1C(=O)O | -10.17% |
| CCc1nccn1C1CCCN(C(=O)CCCc2ccccn2)C1 (configuration not stated) | 115.4% |
| Cc1ccc2c(c1)C1(CCN(C(=O)C3CC3)CC1)CC2N1CCOCC1.O=C(O)C(F)(F)F (configuration not stated) | 4.954% |
| Cc1nc(N2CCOCC2)nc(C)c1NC(=O)COc1ccccc1 | 15.56% |
| CN(C)c1ccc(C2CCN(c3cnccn3)CC2)nc1 | 110.3% |
| CC(C)[C@@H]1CN(S(=O)(=O)Cc2ccccc2)C[C@H]1NS(=O)(=O)N(C)C | -33.69% |
| CCOC1COC2(CCN(S(=O)(=O)c3cccc(F)c3)CC2)C1 (configuration not stated) | -12.88% |
| O=c1c(CN2CCCCCC2)coc(O)c1CN1CCOCC1 | 99.75% |
| Cc1ccc(F)cc1C(=O)OCC1CCCN1C(N)=O (configuration not stated) | 7.06% |
| CCn1c(C2CCN(C(=O)c3ccc4sc(C)nc4c3)CC2)n[nH]c1=O | -3.012% |
| O=C(NCCC(=O)N1CCCc2ccccc21)c1c(F)cccc1F | 120% |
| c1cnc(N2CCC(c3n[nH]c4ncccc34)C2)nc1 (configuration not stated) | 117.8% |
| Cc1cc(C)c(CNC(=O)NCCOc2ccc3c(c2)CCC3)c(=O)[nH]1 | -6.999% |
| Cc1noc(CN2CCN(CCO)CC2)n1 | -2.451% |
| COCc1csc(NC(=O)NCc2ccc(C)s2)n1 | 0.0103% |
| CCn1cc(NC(=O)NCC(O)CN2CCc3ccccc3C2)cn1 (configuration not stated) | 9.53% |
| CC(C)=CCC1(C(=O)O)CCCN(c2ccnc(C)n2)C1 (configuration not stated) | -9.118% |
| O=C(c1ccc2c(c1)[nH]c(=O)n2C1CCCC1)N1CCCSCC1 | -3.459% |

| SMILES | Percent Effect |
| --- | --- |
| C=Cn1cc(CN2CCc3nc(-c4cccnc4)nc(O)c3C2)c(C)n1 | 93.89% |
| CSCCC(NC(=O)c1ccc2ccccc2n1)C(=O)O (configuration not stated) | -5.769% |
| Oc1nnc(-c2ccccc2)c2sc(N3CCCCC3)nc12 | -2.363% |
| Cc1nc(NC2CCCC2)cc(C2CCN2C(=O)c2cnn(C)c2)n1 (configuration not stated) | 99.12% |
| CCCc1nc(CN(C)CC2CCN(CCO)CC2)no1 | -5.007% |
| Cc1cc(C2CCCN(C(=O)COc3ccccc3F)C2)n[nH]1 (configuration not stated) | -9.054% |
| COc1ncccc1C(=O)N(C)Cc1nc(-c2ccccn2)no1 | 0.08907% |
| O=C(CNC(=O)C1CCCC1)NCc1cnn(-c2ccc(F)cc2F)c1 | -3.155% |
| COc1coc(CN2CCCC(CCc3ccccc3F)C2)cc1=O (configuration not stated) | 19.37% |
| CCN(C)S(=O)(=O)c1c(F)cc(NC(C)=O)cc1F | 15.35% |
| N#Cc1ncn(CCC(=O)Nc2cccc(Cl)c2)n1 | 93.03% |
| CCC(C)(CC(=O)OC)NC(=O)c1ccc2[nH]ccc2c1 (configuration not stated) | -0.3166% |
| CSCCC(=O)N1CCCCC1CCn1cccn1 (configuration not stated) | -3.819% |
| COc1ncccc1CNC(=O)c1cccnc1O | -6.886% |
| Cc1noc(C)c1S(=O)(=O)N(CC(N)=O)CC(C)C | 2.709% |
| COc1ccc([C@@H](C)n2ccnc2-c2cc3n(n2)CCCNC3)cc1 | -13.97% |
| CN1CCC/C1=N\S(=O)(=O)c1ccc(NC(=O)c2ccco2)cc1 | 116.6% |
| NC(=O)[C@@H]1CN2CCN(C(=O)C3CC3)C[C@@H]2[C@H]1c1ccccc1 | 100.9% |
| CN(C)S(=O)(=O)c1ccc(-c2nc(C#N)c(NC3CC3)o2)o1 | 107.9% |
| CC(NC(=O)NCC1(c2ccccc2)CCC1)c1nncn1C (configuration not stated) | 0.9782% |
| N#Cc1c(Cl)nsc1NCC1(c2ccccc2)CCC1 | 12.51% |
| COc1cc2c(c(OC)c1OC)CCN(CCN1CCCCC1)CC2 | 112.9% |
| Cc1nc(CNC(=O)Nc2ccc3c(c2)CCCC(=O)N3)sc1C | 3.802% |

| SMILES | Percent Effect |
| --- | --- |
| COc1ccc(-c2ccoc2)cc1CNC1CCCC1 | 10.39% |
| Cn1ccnc1CN1C[C@@H](F)[C@@H](OCc2nc3cnccc3[nH]2)C1 | 4.118% |
| c1cc(-c2cnc(NC3CC3)nc2[C@@H]2CCCO2)ccn1 | 175.9% |
| O=C(Cc1cccs1)N1C[C@@H]2COC[C@]2(COc2cccnc2)C1 | 7.396% |
| c1ccc2c(c1)CC(Cc1cc(N3CCCC3)cnn1)CO2 (configuration not stated) | 9.635% |
| CSC(C)C(=O)N1CCN(CC(C)(C)O)CC1 (configuration not stated) | -3.379% |
| CCN(CC)C(=O)Cn1ccc2cc(NC(=O)C3CC3)ccc21 | -9.83% |
| COCc1nc2ncc3c(=O)n(-c4cccc(OC)c4)ccc3n2n1 | 97.73% |
| CN(c1ccc(F)c(F)c1)S(=O)(=O)c1cc2c(c(C(=O)O)c1)OCCO2 | -16.04% |
| COCC(=O)Nc1ccc([C@@H](O)[C@H]2COCC(=O)N2CC(C)C)cc1 | 0.04576% |
| Cc1cc(C)cc(CCC(=O)NC(C)c2nnn[nH]2)c1 (configuration not stated) | -2.993% |
| COc1cc(CN2CCC3(CC2)[C@H](O)C[C@@H]3OCCO)ccc1F | 8.427% |
| Cc1ccc(N2Cc3c(CN(C)C)nn(C)c3C2)nn1 | -4.068% |
| Cn1cnc(S(=O)(=O)N2CCCn3cnc(CN4CCCC4)c3C2)c1 | 1.863% |
| CN(C)C[C@H]1C[C@@H](CO)CN(C(=O)CCc2nc(Cl)n[nH]2)C1 | -2.145% |
| CCc1cnc(CN(C(C)=O)C2CCN(CCc3cnn(C)c3)C2)o1 (configuration not stated) | 11.37% |
| COC(=O)c1ccc(Cl)c(NS(=O)(=O)c2cnn(C)c2)c1 | -1.605% |
| Cc1cccc(CS(=O)(=O)c2nnc(N3CCOCC3)s2)c1 | -9.139% |
| COc1cc(CNC(=O)NCCCF)cc(Br)c1OC | -2.867% |
| O=C(NCc1ccncc1)c1nc2c(o1)CN(C(=O)c1cccnc1)C2.O=C(O)C(F)(F)F.O=C(O)C(F)(F)F | 0.8995% |
| COc1ccc(CN2CCC(c3cc(O)nc(C)n3)C2)c(F)c1 (configuration not stated) | 113.4% |
